This note sets out measurements from PubChem BioAssay AID1415 (NMMLSC, 2008).

Structures are written as SMILES. Among all 220,000 compounds or so, about 710 (0.32%) were called active. No stated cut-off is given here; in the data, active means binding response below about 49% or above about 150%; inactive means in between. Only a selection was taken, and actives are over-represented in it overall.

For the test, the target named is Guanine nucleotide-binding protein G(o) subunit alpha (Homo sapiens) (UniProt P09471). Nature of the test: modulators of RGS4 binding to Galphao, primary screen, biochemical, multiplexed bead flow cytometry (AID 1415).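 Further: fluorescent Galphao activated with aluminum fluoride binding bead-coupled RGS4.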 The note with it: at 10 µM, actives lie on both sides.
Guanine nucleotide-binding protein G(o) subunit alpha (Homo sapiens), sequence (P09471 whole entry, looked up): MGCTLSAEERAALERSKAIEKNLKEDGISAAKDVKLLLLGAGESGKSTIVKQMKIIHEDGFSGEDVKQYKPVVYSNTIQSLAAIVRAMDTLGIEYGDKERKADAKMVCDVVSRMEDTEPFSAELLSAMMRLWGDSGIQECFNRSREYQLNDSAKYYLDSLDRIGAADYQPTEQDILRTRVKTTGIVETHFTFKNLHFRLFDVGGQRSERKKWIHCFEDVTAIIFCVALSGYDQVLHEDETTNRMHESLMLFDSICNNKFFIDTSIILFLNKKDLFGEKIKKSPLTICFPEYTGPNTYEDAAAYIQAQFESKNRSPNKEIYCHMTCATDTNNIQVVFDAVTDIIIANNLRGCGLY
Turning to `O=C(NCc1ccc2c(c1)OCO2)C12CC3CC(CC(C3)C1)C2`, the binding response (% of control) was 98.9% (inactive).

For `CC(=O)Nc1nc(N(C)C)nc(N(C)C)n1`, the binding response (% of control) was 14.5% (active). Next, `O=C(CCc1ccccc1)NNC(=O)c1ccc(Br)cc1`: 109% (inactive); `C=CCc1cccc2cc(C(=O)NC3CCCC3)c(=O)oc12`: 97.8% (inactive); `COc1ccc(/C=C/C(=O)Nc2ccc(C34CC5CC(CC(O)(C5)C3)C4)cc2)cc1OC`: 102% (inactive).

In the case of `COc1cc(NC(=O)CSc2nnc3ccc(-c4ccncc4)nn23)cc(OC)c1`, the binding response (% of control) is 98.4% (inactive). Take `COCCCN1C(=O)C(=O)/C(=C(/O)c2ccc3c(c2)CC(C)O3)C1c1cccnc1` (stereo not given): the binding response (% of control) is 95% (inactive).

On to `Nc1ccc(C(=O)OCC(=O)NC2CCS(=O)(=O)C2)cc1[N+](=O)[O-]` (stereo not given), for which the binding response (% of control) is -18.4% (active). For `O=C(Nc1ccc(F)cc1)C1CCN(C(=O)c2ccc([N+](=O)[O-])cc2)CC1`, the binding response (% of control) is 99.8% (inactive). Regarding `CCCCOC(=O)Cn1c(=O)n(CC(=O)OCCCC)c2cc(C)ccc21`, the binding response (% of control) is 103% (inactive). The same measure for `CC(NC(=O)C1CCC(CNc2c(N3CCOCC3)c(=O)c2=O)CC1)c1ccccc1` (stereo not given): 99.8% (inactive); for `Cc1cc(=O)n2[nH]c(-c3sccc3-n3c(C)ccc3C)cc2n1`: 50.1% (active). As to `C=CCn1c(=NC(=O)c2cccs2)sc2cc(NC(C)=O)ccc21`, the binding response (% of control) is 154% [activator] (active).

Regarding `CCCCOC(=O)Cn1c(=N)n(CCN(CC)CC)c2ccccc21`, the binding response (% of control) was 184% [activator] (active). Consider `Cc1ccsc1/C=N/Nc1ccc(Cl)nn1`, for which the binding response (% of control) was 108% (inactive). The same measure for `Cc1ccc(S(=O)(=O)CC(=O)Nc2c(C)n(C)n(-c3ccccc3)c2=O)cc1`: 97.9% (inactive); for `NC1=NC[C@@H](Cc2ccc(O)cc2)N1CC1CCCCC1`: 87.1% (inactive); for `Cc1cc(C)cc(N(C(C)C(=O)Nc2c(C)n(C)n(-c3ccccc3)c2=O)S(C)(=O)=O)c1` (stereo not given): 102% (inactive).

Regarding `Cc1c(S(=O)(=O)NCc2ccccc2)c(=O)n(C)c(=O)n1C`, the binding response (% of control) is 103% (inactive).

As for `CC(CC(=O)C1C(C)C=CCC1(C)C)NNC(N)=O` (stereo not given), the binding response (% of control) was 101% (inactive). The same measure for `COC(=O)c1ccccc1OCC(=O)N1CCN(c2ccc(Cl)cc2)CC1`: 349% [activator] (active); for `CC(OC(=O)c1ccc2ccccc2n1)C(=O)c1ccccc1` (stereo not given): 103% (inactive); for `CN1CCN(C(CNS(=O)(=O)c2cccs2)c2cccnc2)CC1` (stereo not given): 0.16% (active). The same measure for `CCNC(=O)CC1C(=O)N(c2ccc(F)cc2)C(=O)N1CCc1sccc1C` (stereo not given): 99.7% (inactive); for `Cc1cccc(NC(=O)CSc2nnc(CCNC(=O)OC(C)(C)C)o2)c1C`: 93.8% (inactive); for `Cc1[nH]c2ccccc2c1/C=N/NC(=O)CNC(=O)c1ccc2c(c1)OCO2`: 111% (inactive). The same measure for `COc1ccc(CC(=O)N/N=C(\C)c2ccccn2)cc1`: 91.7% (inactive); for `CC(Nc1nc(N2CCN(CCO)CC2)nc2ccccc12)c1ccccc1` (stereo not given): 100% (inactive); for `C#CCOCCOCCOCCNc1nc(N2CCN(C(=O)[C@H](CCC(=O)O)n3cc(C(N)CO)nn3)CC2)nc(N2CCN(C(=O)[C@H](CCCCN)n3cc(C(N)CC(C)C)nn3)CC2)n1` (stereo not given in full): 104% (inactive). Consider `O=C(CN1CCN(c2ccc(Cl)cc2)CC1)N1CCCC1`, for which the binding response (% of control) was 104% (inactive). In the case of `Cc1cccc(CSc2nc3c(c(=O)n2C)SCC3)c1`, the binding response (% of control) is 98.4% (inactive). The same measure for `CCOC(=O)NNc1cc(C(F)(F)F)ccn1`: 169% [activator] (active). The same measure for `CC(Oc1ccccc1)C(=O)Nc1oc(-c2ccco2)c(-c2ccco2)c1C#N` (stereo not given): 96.1% (inactive); for `Cc1nc2cc(NC(=O)NC3CC3)ccc2n1C`: 103% (inactive); for `Cc1ccc2[nH]c(=O)c(CN3CCCCC3)c(-c3ccccc3)c2c1`: 101% (inactive).

In the case of `Cc1nnc(SCC(=O)N2c3ccccc3C(C)(c3ccc(Cl)cc3)CC2(C)C)s1` (stereo not given), the binding response (% of control) is 96.9% (inactive).

Consider `COc1ccc(OC)c(-n2c(-c3ccn[nH]3)n[nH]c2=S)c1`, for which the binding response (% of control) is 96.7% (inactive). For the compound `O=C(c1ccc(Br)o1)N(c1ccccn1)C1CCCCC1`, the binding response (% of control) is 92.3% (inactive). As for `COc1ccc(/C(O)=C2\C(=O)C(=O)N(Cc3ccco3)C2c2ccc(OC)cc2OC)cc1` (stereo not given), the binding response (% of control) was 99.5% (inactive). As for `OCCC1CN(Cc2ccc(Oc3ncccn3)cc2)CCN1CCc1ccccc1` (stereo not given), the binding response (% of control) was 98.9% (inactive). `FC(F)Oc1ccccc1C1CC(c2ccc(Br)s2)Nc2ncnn21` (stereo not given): the binding response (% of control) was 187% [activator] (active). The same measure for `COc1cc(/C=C/C(=O)N2c3ccccc3Sc3ccc(C(F)(F)F)cc32)cc(OC)c1OC`: 103% (inactive). The same measure for `COC(=O)CNc1nc(Cl)nc(N2CCC(C)CC2)n1`: 101% (inactive). On to `CCCSc1nc(NCc2ccco2)c2c3c(sc2n1)COC(C)(CC)C3` (stereo not given), for which the binding response (% of control) was 104% (inactive). For `CCOC(=O)N1CCN(C(=O)COc2ccc(Cl)cc2C)CC1`, the binding response (% of control) is 102% (inactive). Turning to `Cc1ccc(NC(=O)Nc2cccc(C(F)(F)F)c2)nc1`, the binding response (% of control) is 99.7% (inactive). For the compound `Cc1nc(N)[nH]c(=O)c1Oc1cccc(C(F)(F)F)c1`, the binding response (% of control) was 99.6% (inactive). Consider `O=C(O)CCCCCNc1ncnc2ccc(Br)cc12`, for which the binding response (% of control) is 98% (inactive).

In the case of `O=C(COc1ccc(/C=N/NC(=O)c2ccc(O)cc2)cc1)Nc1ccc([N+](=O)[O-])cc1`, the binding response (% of control) was 103% (inactive).

In the case of `COc1cc(OC)nc(NC(=O)CCl)n1`, the binding response (% of control) was 101% (inactive). The same measure for `CC(=O)c1ccc(NC(=S)N(Cc2ccccc2)C(C)C2CC2)cc1` (stereo not given): 106% (inactive).

Turning to `N#Cc1nc(Cc2ccccc2)oc1NCCc1ccccc1`, the binding response (% of control) was 103% (inactive). Regarding `C=C(C)C(=O)Nc1cccc(C2=NOC3(C2)C[C@H](C(N)=O)N(C(=O)C(c2ccccc2)c2ccccc2)C3)c1` (stereo not given in full), the binding response (% of control) is 100% (inactive). The same measure for `O=C(Nc1ccn(Cc2ccccc2)n1)c1cccc(F)c1`: 97.8% (inactive).

On to `N#Cc1nc(-c2ccc(OCc3ccccc3)cc2)oc1NCCCN1CCOCC1`, for which the binding response (% of control) is 100% (inactive). Turning to `CSc1ccc(/C=C/C(=O)NC23CC4CC(CC(C4)C2)C3)cc1`, the binding response (% of control) was 99.9% (inactive).

Take `Cc1onc(-c2ccccc2)c1C(=O)N=C(N)c1ccc(Cl)cc1`: the binding response (% of control) is 104% (inactive).

With `CCOC(=O)c1c(Cc2ccc(Cl)cc2)c[nH]c1C`, the binding response (% of control) was 102% (inactive). The same measure for `NC(=O)CSc1c[nH]c2ccccc12`: 30% (active). The same measure for `Clc1ccc(C2CC(c3cccs3)n3ncnc3N2)cc1Cl` (stereo not given): 97.8% (inactive). The same measure for `CC(C)Oc1ccc(CC(=O)NNC(=S)Nc2ccc(Br)cc2)cc1`: 99.3% (inactive); for `Cc1nc2cc(NC(=O)Nc3cccc(F)c3)ccc2n1C`: 91.6% (inactive).

As to `O=C(COC(=O)/C=C/c1ccc2c(c1)OCO2)NC1CCS(=O)(=O)C1` (stereo not given), the binding response (% of control) was 104% (inactive). Regarding `CCC(=O)NC(Nc1cc(C)ccn1)(C(F)(F)F)C(F)(F)F`, the binding response (% of control) was 104% (inactive). Next, `CC(=O)NS(=O)(=O)c1ccc(NC(=O)C2C3C=CC(C3)C2C(=O)O)cc1` (stereo not given): 101% (inactive).

Take `Cn1ccc(NC(=O)Nc2ccc(Cl)cc2)n1`: the binding response (% of control) was 101% (inactive). Next, `OCCC1CN(Cc2cccc(OC3CCCC3)c2)CCN1Cc1ccsc1` (stereo not given): 100% (inactive). Take `CN(C)c1ccc(/C=N/NC(=O)c2ccc(Cn3cc(Br)cn3)o2)cc1`: the binding response (% of control) is 98.7% (inactive). Take `N#Cc1ccc(CSc2nnc3ccccn23)cc1`: the binding response (% of control) is 101% (inactive). Next, `Cn1cc(C(=O)NCc2ccccc2F)cn1`: 101% (inactive); `COc1cccc(C(=O)NNC(=O)c2ccccc2Br)c1`: 103% (inactive); `Cc1cccc(S(=O)(=O)CC(=O)Nc2nc(-c3ccccc3)cs2)c1`: 183% [activator] (active).

`Cc1ccc(N2C(=O)C(Cc3ccccc3)NC2=S)cc1` (stereo not given): the binding response (% of control) is 104% (inactive). Next, `COc1ccc(Cl)cc1C(=O)NNC(=S)NC(=O)/C=C/c1ccco1`: 104% (inactive); `Cc1cc(N2CCOCC2)nc(-c2ccc(Br)cc2)n1`: 95.9% (inactive).

As to `O=C(NNC1=C(C(=O)C(F)(F)F)CCC1)c1ccncc1`, the binding response (% of control) was 86.6% (inactive). The same measure for `Cc1cc(C)n(CC(O)CN(c2ccccc2)S(=O)(=O)c2ccc3ccccc3c2)n1` (stereo not given): 13.8% (active); for `O=C(NC1CCCCC1)c1ccc(CNc2c(N3CCOCC3)c(=O)c2=O)cc1`: 102% (inactive).

For `CC1CCN(C(=S)NC2CC3CCC2C3)CC1` (stereo not given), the binding response (% of control) was 107% (inactive). As for `COc1cccc2cc(/C(C)=N/NC(=O)c3ccco3)oc12`, the binding response (% of control) is 98% (inactive). Next, `Cc1cc2nc(C)n(CCCNC(=O)Nc3ccccc3)c2cc1C`: 158% [activator] (active).

For the compound `O=C(NCc1ccc(F)cc1)C1CCC(CNc2c(N3CCOCC3)c(=O)c2=O)CC1` (stereo not given), the binding response (% of control) is 11.6% (active). Next, `O=C(CNCc1cccs1)Nc1cc(S(=O)(=O)N2CCCC2)ccc1Cl`: 103% (inactive).

`CCOC(=O)c1c(C)[nH]c(C2=NNC(=NC(C)COC)SC2)c1C` (stereo not given): the binding response (% of control) was 92.4% (inactive). The same measure for `Cc1ccc(Cn2c(SCC(=O)N/N=C/c3ccccc3OCC(=O)O)nc3ccccc32)cc1`: 98.8% (inactive); for `O=C(CN1CCCCC1)N1c2ccccc2Sc2ccc(C(F)(F)F)cc21`: 21.1% (active). The same measure for `Cc1ccc(C(=O)Nc2nc(N)n(-c3ccccc3)n2)cc1`: 103% (inactive); for `CCOc1cccc(OCCCOc2cccc3cccnc23)c1`: 93% (inactive); for `COc1ccc(NC(=O)Cn2c(=O)n(Cc3ccco3)c(=O)c3ccccc32)cc1`: 101% (inactive). For the compound `Cc1ccc(S(=O)(=O)N(C)CC(=O)N2CCc3ccccc32)cc1`, the binding response (% of control) is 104% (inactive).
